A selection: hits, their analogues and other compounds. The true share with any hit is near 2.2%.
IL2 activator: IL-2 activation; actives 0.065% (n = 360,000); AID 652025; IL-2 activation reporter assay, cell-based qHTS; stimulated with anti-CD3/CD4/CD28 beads; in transgenic mouse T cells; activation, % (series mostly up to about 46 µM); in the data active = activation above about 50%; inconclusive = mostly about 30% to 49%
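Unstimulated transgenic mouse T cells; 60-min compound exposure; bead-based TCR/CD4/CD28 stimulation; 18 h culture, 37 degrees C; dual fluorescence (EGFP, DsRed) plate cytometry.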
Giardia kill: kills Giardia lamblia. activity change, % at 7.66 µM, hits read low. actives 0.15% (n = 340,000). Giardia lamblia trophozoite viability. AID 540267; in the data active = activity change below about -80%; inconclusive = between about -30% and that limit;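 note: parasites exposed to compound for two days anaerobically before the ATP read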
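Luminescent ATP signal served as the viability read-out, measured 15-30 min after adding ATP detection reagent to trophozoites that had been incubated with compounds for 48 hrs at 37 deg C anaerobically at 100 cells/well.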
BRCA1 expr act: increases BRCA1 expression | actives 1.1% (n = 380,000) | Potency, µM (series often up to 46.1 µM), hits mostly activators | AID 624202 | MCF7-BRCA1-FFLuc reporter, luminescence, 48 h; response scale: scaled: vehicle 0%, 10 µM genistein 100%; note: nearly all actives have a fitted effect of over 80% in size
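Activators of BRCA1 expression were detected as increased firefly luciferase luminescence in engineered MCF7 cells after 48 h compound incubation. Signals were scaled to genistein 10 microM as full activation.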
TrxR1 inh: rat TrxR1 inhibition. O89049. recombinant rTrxR1, NADPH fluorescence consumption, selenite substrate. Potency, µM (series often up to 114 µM), usual class: inhibitors. actives 1% (n = 390,000). AID 588453; note: nearly all actives have a fitted effect of over 65% in size
Target sequence (O89049 whole entry, looked up): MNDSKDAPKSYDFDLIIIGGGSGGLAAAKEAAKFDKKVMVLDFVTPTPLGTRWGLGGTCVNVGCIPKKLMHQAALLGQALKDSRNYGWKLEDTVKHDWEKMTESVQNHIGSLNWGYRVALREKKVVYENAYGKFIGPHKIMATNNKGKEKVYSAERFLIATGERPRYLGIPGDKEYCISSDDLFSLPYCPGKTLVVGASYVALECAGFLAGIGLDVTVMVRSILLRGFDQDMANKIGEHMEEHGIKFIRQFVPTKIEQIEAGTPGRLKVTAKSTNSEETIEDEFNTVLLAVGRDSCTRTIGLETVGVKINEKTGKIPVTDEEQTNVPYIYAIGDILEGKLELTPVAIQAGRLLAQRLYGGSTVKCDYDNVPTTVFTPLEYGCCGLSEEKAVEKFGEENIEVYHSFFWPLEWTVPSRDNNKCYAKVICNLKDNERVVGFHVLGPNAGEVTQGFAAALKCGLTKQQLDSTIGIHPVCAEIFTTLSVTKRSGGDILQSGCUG
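Rat TrxR1 (90 nM in the dispensed reagent) was pre-reduced with 400 uM NADPH for 5 min at room temperature, then incubated with compound for 15 min. After 400 uM selenite was added, NADPH fluorescence (Ex 340/Em 450 nm) was followed for 8 min.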
mIDH1 inhibitor: blocks human mutant IDH1 R132H enzyme; AID 602179; O75874; actives 0.093% (n = 390,000); IDH1-R132H enzyme, NADPH consumption, diaphorase/resazurin fluorescence; Potency, µM (series often up to 76.6 µM), hits mostly inhibitors; note: nearly all actives have a fitted effect of over 65% in size
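IDH1-R132H (0.5 ug/mL dispensed) in pH 7.5 Tris buffer was preincubated 30 min with compound, then given a substrate mix of 0.016 mM NADPH and 2 mM alpha-KG for 80 min at room temperature; remaining NADPH was read by diaphorase/resazurin fluorescence.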
TrxR1 substrate: substrates of rat thioredoxin reductase 1. O89049. purified TrxR1 substrate turnover, NADPH consumption readout. Potency, µM (doses to about 114 µM). actives 0.01% (n = 390,000). AID 588456; note: nearly all actives have a fitted effect of over 50% in size
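Rat TrxR1, dispensed at 90 nM, was prereduced with 400 uM NADPH (final) for 5 min at ~22 deg C, then incubated with compound 15 min before 400 uM selenite. A first-read NADPH fluorescence drop versus no-compound background flagged substrates.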
Hits are given with their value. Unless noted, calls come from the whole dose curve; as a rule, active = well fitted curve in the direction sought with a large enough effect; inconclusive = small, poorly fitted or top-dose-only effect, or another doubt; inactive = no such curve, though single readings can be large; an effect the other way counts as inactive or inconclusive.

For CN(Cc1ccccc1)c1nc(-c2ccc([N+](=O)[O-])cc2)nc2ccccc12 the results were IL2 activator inactive, Giardia kill inactive, BRCA1 expr act inactive, TrxR1 inh inactive, mIDH1 inhibitor inactive and TrxR1 substrate inactive.
Screening Cn1cnc([N+](=O)[O-])c1Sc1ncnc2nc[nH]c12 returned IL2 activator inactive, Giardia kill inactive, BRCA1 expr act inactive, TrxR1 inh 25µM, mIDH1 inhibitor inactive and TrxR1 substrate inactive.
`CCCOc1cc(N(CC)CC)ccc1/C=C(/C#N)c1nc2ccc(C)cc2[nH]1` gave IL2 activator inactive, Giardia kill inactive, BRCA1 expr act inactive, TrxR1 inh inactive, mIDH1 inhibitor inactive and TrxR1 substrate inactive.
CC(C)N(c1ccc(C=O)cc1)C(C)C was read as TrxR1 inh inactive and TrxR1 substrate inactive.
`Cc1nn(C(=O)c2cccc(F)c2)c(C)c1S(=O)(=O)N1CCCCCC1` gave BRCA1 expr act inactive, TrxR1 inh inconclusive, mIDH1 inhibitor inactive and TrxR1 substrate inactive.
O=C(O)CCC(=O)Nc1ccccc1C(=O)NCCc1ccccc1 was read as IL2 activator inactive, Giardia kill inactive, BRCA1 expr act 8.9µM, TrxR1 inh inactive, mIDH1 inhibitor inactive and TrxR1 substrate inactive.
`CCOc1ccc(Nc2oc(/C=C/c3ccc(OC)c(OC)c3)nc2C#N)cc1` gave TrxR1 inh inactive, mIDH1 inhibitor inactive and TrxR1 substrate inactive.
Cc1cc(CNC(=O)c2cc(COc3ccc(F)c(F)c3)on2)nn1C was read as IL2 activator inactive, Giardia kill inactive, BRCA1 expr act 8.9µM, TrxR1 inh inactive, mIDH1 inhibitor inactive and TrxR1 substrate inactive.
Screening O=S(=O)(c1ccc(Cl)cc1)N1CCN(c2nc(-c3ccccc3)nc3ccccc23)CC1 returned Giardia kill inactive, BRCA1 expr act inactive, TrxR1 inh inactive and TrxR1 substrate inactive.
For N#Cc1c(SCc2ccc(Cl)cc2)sc(C(=O)c2ccccc2)c1N the results were IL2 activator inactive, Giardia kill inactive, BRCA1 expr act inactive, TrxR1 inh inactive, mIDH1 inhibitor inactive and TrxR1 substrate inactive.
For FC(F)(F)c1ccc(-c2nnc(-c3cccnc3)o2)cc1 the results were IL2 activator inactive, Giardia kill inactive, BRCA1 expr act inactive, TrxR1 inh inactive, mIDH1 inhibitor inactive and TrxR1 substrate inactive.
For Cc1ccc(NC(=O)C(=O)NCC2CCCO2)cc1 (stereo not given) the results were IL2 activator inactive, Giardia kill inactive, BRCA1 expr act 10µM, TrxR1 inh inactive, mIDH1 inhibitor inactive and TrxR1 substrate inactive.
`O=C(NCc1cccnc1)/C(=C\c1ccc(-c2cccc(Cl)c2)o1)S(=O)(=O)c1ccccc1` gave IL2 activator inactive, Giardia kill inactive, BRCA1 expr act inactive, TrxR1 inh 11µM, mIDH1 inhibitor inactive and TrxR1 substrate inactive.
O=C(Nc1ccc(-c2cnco2)cc1)c1ccccc1 was read as IL2 activator inactive, Giardia kill inactive, BRCA1 expr act 2.82µM, TrxR1 inh inactive, mIDH1 inhibitor inactive and TrxR1 substrate inactive.
For O=C(Cn1nnc(-c2ccc(F)cc2)n1)N1CCCCC1 the results were IL2 activator inactive, Giardia kill inactive, BRCA1 expr act inactive, TrxR1 inh inactive, mIDH1 inhibitor inactive and TrxR1 substrate inactive.
For O=C(N/N=C/c1ccc(N2CCCCC2)o1)c1ccccc1 the results were IL2 activator inactive, Giardia kill inactive, BRCA1 expr act inactive, TrxR1 inh 2.8µM, mIDH1 inhibitor inactive and TrxR1 substrate inactive.
`O=[N+]([O-])c1ccc(-c2nc(C(Cl)Cl)c3ccccc3n2)cc1` gave IL2 activator inactive, Giardia kill -90.6, BRCA1 expr act inactive, TrxR1 inh inactive, mIDH1 inhibitor inactive and TrxR1 substrate inactive.
Screening Cc1cccc(C(=O)Nc2cccc3cccnc23)c1 returned IL2 activator inactive, Giardia kill inactive, BRCA1 expr act inactive, TrxR1 inh inactive, mIDH1 inhibitor inactive and TrxR1 substrate inactive.
O=C(OCn1ncc(Cl)c(Cl)c1=O)c1ccccc1Cl was read as IL2 activator inactive, Giardia kill inactive, BRCA1 expr act inactive, TrxR1 inh 8.91µM, mIDH1 inhibitor inactive and TrxR1 substrate inactive.
COc1ccc(Nc2nnc(-c3ccc(C)c(S(=O)(=O)N4CCN(C)CC4)c3)c3ccccc23)cc1 was read as TrxR1 inh inactive, mIDH1 inhibitor inactive and TrxR1 substrate inactive.
O=C(N/N=C1\CCCc2ccccc21)c1ccccc1Cl was read as IL2 activator inactive, Giardia kill inactive, BRCA1 expr act 10µM, TrxR1 inh inactive, mIDH1 inhibitor inactive and TrxR1 substrate inactive.
Cc1ccc(NCCC(=O)c2cccs2)cc1C was read as IL2 activator inactive, Giardia kill inactive, BRCA1 expr act inactive, TrxR1 inh 4.5µM, mIDH1 inhibitor inactive and TrxR1 substrate inactive.
Screening COc1ccc2cc3cc(C(=O)Nc4ccccc4N4CCN(C)CC4)oc3nc2c1 returned IL2 activator inactive, Giardia kill -86.8, BRCA1 expr act inactive, TrxR1 inh inactive, mIDH1 inhibitor inactive and TrxR1 substrate inactive.
COC(=O)CN(C)C1CC(=O)N(c2ccc(Cl)cc2)C1=O (stereo not given) was read as IL2 activator inactive, Giardia kill inactive, BRCA1 expr act inactive, TrxR1 inh 35.5µM, mIDH1 inhibitor inactive and TrxR1 substrate inactive.
Screening CCOc1ccc(CNc2ccc3c(c2)nc(C)n3C)cc1 returned IL2 activator inactive, Giardia kill inactive, BRCA1 expr act 11.2µM, TrxR1 inh inactive, mIDH1 inhibitor inactive and TrxR1 substrate inactive.
Screening CCOc1cc(/C=N/NC(=O)c2ccc(NC(=O)C3CC3)cc2)ccc1O returned IL2 activator inactive, Giardia kill inactive, BRCA1 expr act inactive, TrxR1 inh inactive, mIDH1 inhibitor inactive and TrxR1 substrate inactive.
Screening COc1cc2c(NC3CCN(C(C)C)CC3)nc(N3CCCN(C)CC3)nc2cc1OCCOCCN1CCCC1 returned BRCA1 expr act inactive, TrxR1 inh inactive and TrxR1 substrate inactive.
Cc1ccsc1CCNC(=O)C1CCC(=O)N(CCc2cccc(F)c2)C1 (stereo not given) was read as IL2 activator inactive, Giardia kill inactive, BRCA1 expr act 7.94µM, TrxR1 inh inactive, mIDH1 inhibitor inactive and TrxR1 substrate inactive.
`COc1ccc2nc(N3CCCCC3)c(C#N)cc2c1` gave IL2 activator inactive, Giardia kill inactive, BRCA1 expr act 11µM, TrxR1 inh inactive, mIDH1 inhibitor inactive and TrxR1 substrate inactive.
Screening CCCCS(=O)(=O)CC(O)CSc1nc(-c2ccc(C)cc2)cc(-c2ccccc2)c1C#N (stereo not given) returned TrxR1 inh inactive, mIDH1 inhibitor inactive and TrxR1 substrate inactive.
Screening Cc1ccc(CNC(=O)c2cc(-c3ccc(C)cc3)nc3n[nH]c(-c4cccc([N+](=O)[O-])c4)c23)cc1 returned TrxR1 inh inactive, mIDH1 inhibitor inactive and TrxR1 substrate inactive.
